# This is one part of a sample in which the strongest signals are shown more often than they occur.
# Key:
# Experiment in all cases: glycan array binding signal (z-score within array); higher = stronger binding
# Conditions in all cases: glycan notation: IUPAC condensed, linker removed
# [1] = molecular target: Fuc(a1-2)Gal(b1-3)GlcNAc
# Summary of the method: (§1)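 Glycan array binding is given as a within-array Z-score, which can be read as non-binding when negative. The arrays, 3228 of them, came from the Consortium for Functional Glycomics database and were retained only where the protein sequence was available. Z-scores were averaged across arrays of the same protein sequence at different concentrations or buffers and across linkers.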
# [2] = molecular target: Fuc(a1-2)Gal(b1-3)GlcNAc(b1-2)Man(a1-3)[Fuc(a1-2)Gal(b1-3)GlcNAc(b1-2)Man(a1-6)]Man(b1-4)GlcNAc(b1-4)[Fuc(a1-6)]GlcNAc
# Summary of the method: as §1
# [3] = molecular target: Fuc(a1-2)Gal(b1-3)GlcNAc(b1-3)Gal(b1-4)Glc
# Summary of the method: as §1
# [4] = molecular target: Fuc(a1-2)Gal6S(b1-3)GlcNAc
# Summary of the method: as §1
# [5] = molecular target: Fuc(a1-2)[Gal(a1-3)]Gal(b1-4)GlcNAc(b1-2)Man(a1-3)[Fuc(a1-2)[Gal(a1-3)]Gal(b1-4)GlcNAc(b1-2)Man(a1-6)]Man(b1-4)GlcNAc(b1-4)GlcNAc
# Summary of the method: as §1
# [6] = molecular target: Fuc(a1-2)[Gal(a1-3)]Gal(b1-4)GlcNAc(b1-3)[Fuc(a1-2)[Gal(a1-3)]Gal(b1-4)GlcNAc(b1-6)]GalNAc
# Summary of the method: as §1
# [7] = molecular target: Fuc(a1-2)[Gal(a1-3)]Gal(b1-4)GlcNAc(b1-6)GalNAc
# Summary of the method: as §1
# [8] = molecular target: Fuc(a1-2)[GalNAc(a1-3)]Gal(b1-3)GlcNAc(b1-2)Man(a1-3)[Fuc(a1-2)[GalNAc(a1-3)]Gal(b1-3)GlcNAc(b1-2)Man(a1-6)]Man(b1-4)GlcNAc(b1-4)GlcNAc
# Summary of the method: as §1
# [9] = molecular target: Fuc(a1-2)[GalNAc(a1-3)]Gal(b1-4)GlcNAc(b1-2)Man(a1-3)[Fuc(a1-2)[GalNAc(a1-3)]Gal(b1-4)GlcNAc(b1-2)Man(a1-6)]Man(b1-4)GlcNAc(b1-4)[Fuc(a1-6)]GlcNAc
# Summary of the method: as §1
# [10] = molecular target: Fuc(a1-2)[GalNAc(a1-3)]Gal(b1-4)GlcNAc(b1-3)Gal(b1-4)GlcNAc(b1-3)Gal(b1-4)GlcNAc
# Summary of the method: as §1
# [11] = molecular target: Fuc(a1-3)[Gal(b1-4)]GlcNAc(b1-3)Gal(b1-3)[Fuc(a1-4)]GlcNAc
# Summary of the method: as §1
# [12] = molecular target: Fuc(a1-3)[Gal3S(b1-4)]GlcNAc6S
# Summary of the method: as §1
# [13] = molecular target: Fuc(a1-4)GlcNAc
# Summary of the method: as §1
# [14] = molecular target: Gal(a1-2)Gal
# Summary of the method: as §1
# [15] = molecular target: Gal(b1-2)Gal
# Summary of the method: as §1
# [16] = molecular target: Gal(b1-3)GlcNAc(b1-3)Gal(b1-4)GlcNAc(b1-2)[Gal(b1-3)GlcNAc(b1-3)Gal(b1-4)GlcNAc(b1-6)]Man(a1-6)[Gal(b1-3)GlcNAc(b1-3)Gal(b1-4)GlcNAc(b1-2)Man(a1-3)]Man(b1-4)GlcNAc(b1-4)[Fuc(a1-6)]GlcNAc
# Summary of the method: as §1
# [17] = molecular target: Gal(b1-3)[Fuc(a1-4)]GlcNAc
# Summary of the method: as §1
# [18] = molecular target: Gal(b1-3)[Neu5Ac(b2-6)]GalNAc
# Summary of the method: as §1
# [19] = molecular target: Gal(b1-4)GlcNAc(b1-2)Man(a1-6)[GlcNAc(b1-2)Man(a1-3)]Man(b1-4)GlcNAc(b1-4)GlcNAc
# Summary of the method: as §1
# [20] = molecular target: Gal(b1-4)GlcNAc(b1-3)Gal(b1-4)GlcNAc(b1-2)Man(a1-3)[Gal(b1-4)GlcNAc(b1-3)Gal(b1-4)GlcNAc(b1-2)Man(a1-6)]Man(b1-4)GlcNAc(b1-4)GlcNAc
# Summary of the method: as §1
# [21] = molecular target: Gal(b1-4)GlcNAc(b1-3)Gal(b1-4)GlcNAc(b1-3)Gal(b1-4)GlcNAc(b1-2)Man(a1-3)[Gal(b1-4)GlcNAc(b1-3)Gal(b1-4)GlcNAc(b1-3)Gal(b1-4)GlcNAc(b1-2)Man(a1-6)]Man(b1-4)GlcNAc(b1-4)GlcNAc
# Summary of the method: as §1
# [22] = molecular target: Gal(b1-4)GlcNAc(b1-3)Gal(b1-4)GlcNAc(b1-3)Gal(b1-4)GlcNAc(b1-3)Gal(b1-4)GlcNAc(b1-3)Gal(b1-4)GlcNAc(b1-2)Man(a1-3)[Gal(b1-4)GlcNAc(b1-3)Gal(b1-4)GlcNAc(b1-3)Gal(b1-4)GlcNAc(b1-3)Gal(b1-4)GlcNAc(b1-3)Gal(b1-4)GlcNAc(b1-2)Man(a1-6)]Man(b1-4)GlcNAc(b1-4)GlcNAc
# Summary of the method: as §1
# [23] = molecular target: Gal(b1-4)GlcNAc(b1-3)Gal(b1-4)GlcNAc(b1-3)Gal(b1-4)GlcNAc(b1-3)Gal(b1-4)GlcNAc(b1-3)Gal(b1-4)GlcNAc(b1-2)[Gal(b1-4)GlcNAc(b1-3)Gal(b1-4)GlcNAc(b1-3)Gal(b1-4)GlcNAc(b1-3)Gal(b1-4)GlcNAc(b1-3)Gal(b1-4)GlcNAc(b1-6)]Man(a1-6)[Gal(b1-4)GlcNAc(b1-3)Gal(b1-4)GlcNAc(b1-3)Gal(b1-4)GlcNAc(b1-3)Gal(b1-4)GlcNAc(b1-3)Gal(b1-4)GlcNAc(b1-2)Man(a1-3)]Man(b1-4)GlcNAc(b1-4)[Fuc(a1-6)]GlcNAc
# Summary of the method: as §1
# [24] = molecular target: Gal(b1-4)GlcNAc(b1-3)[Fuc(a1-3)GlcNAc(b1-6)]Gal(b1-4)Glc
# Summary of the method: as §1
# [25] = molecular target: Gal3S(b1-4)Glc6S
# Summary of the method: as §1
# [26] = molecular target: GalNAc(b1-4)GlcNAc
# Summary of the method: as §1
# [27] = molecular target: GalNAc(b1-4)GlcNAc6S
# Summary of the method: as §1
# [28] = molecular target: GlcNAc(b1-2)[GlcNAc(b1-4)]Man(a1-3)[GlcNAc(b1-4)][GlcNAc(b1-2)[GlcNAc(b1-6)]Man(a1-6)]Man(b1-4)GlcNAc(b1-4)[Fuc(a1-6)]GlcNAc
# Summary of the method: as §1
# [29] = molecular target: GlcNAc(b1-3)Gal(b1-4)GlcNAc(b1-2)[GlcNAc(b1-3)Gal(b1-4)GlcNAc(b1-6)]Man(a1-6)[GlcNAc(b1-3)Gal(b1-4)GlcNAc(b1-2)Man(a1-3)]Man(b1-4)GlcNAc(b1-4)GlcNAc
# Summary of the method: as §1
# [30] = molecular target: GlcNAc(b1-3)Gal(b1-4)GlcNAc(b1-3)Gal(b1-4)GlcNAc(b1-2)Man(a1-3)[GlcNAc(b1-3)Gal(b1-4)GlcNAc(b1-3)Gal(b1-4)GlcNAc(b1-2)Man(a1-6)]Man(b1-4)GlcNAc(b1-4)GlcNAc
# Summary of the method: as §1
# [31] = molecular target: GlcNAc(b1-3)Gal(b1-4)GlcNAc(b1-3)Gal(b1-4)GlcNAc(b1-3)Gal(b1-4)GlcNAc(b1-2)Man(a1-3)[GlcNAc(b1-3)Gal(b1-4)GlcNAc(b1-3)Gal(b1-4)GlcNAc(b1-3)Gal(b1-4)GlcNAc(b1-2)Man(a1-6)]Man(b1-4)GlcNAc(b1-4)[Fuc(a1-6)]GlcNAc
# Summary of the method: as §1
# [32] = molecular target: GlcNAc(b1-3)Man
# Summary of the method: as §1
# [33] = molecular target: GlcNAc(b1-4)GlcNAc
# Summary of the method: as §1
# [34] = molecular target: Kdn(a2-3)Gal(b1-4)GlcNAc
# Summary of the method: as §1
# [35] = molecular target: Man(a1-2)Man(a1-6)[Man(a1-3)]Man(a1-6)[Man(a1-2)Man(a1-2)Man(a1-3)]Man(b1-4)GlcNAc(b1-4)GlcNAc
# Summary of the method: as §1
# [36] = molecular target: Neu5Ac(a2-3)Gal
# Summary of the method: as §1
# [37] = molecular target: Neu5Ac(a2-3)Gal(b1-3)GalNAc(b1-4)[Neu5Ac(a2-3)]Gal(b1-4)Glc
# Summary of the method: as §1
# [38] = molecular target: Neu5Ac(a2-3)Gal(b1-4)GlcNAc(b1-2)Man
# Summary of the method: as §1
# [39] = molecular target: Neu5Ac(a2-3)Gal(b1-4)GlcNAc(b1-2)Man(a1-3)[Neu5Ac(a2-3)Gal(b1-4)GlcNAc(b1-2)Man(a1-6)]Man(b1-4)GlcNAc(b1-4)[Fuc(a1-6)]GlcNAc
# Summary of the method: as §1
# [40] = molecular target: Neu5Ac(a2-3)Gal(b1-4)GlcNAc(b1-3)Gal(b1-4)GlcNAc(b1-3)Gal(b1-4)GlcNAc(b1-2)Man(a1-3)[Neu5Ac(a2-3)Gal(b1-4)GlcNAc(b1-3)Gal(b1-4)GlcNAc(b1-3)Gal(b1-4)GlcNAc(b1-2)Man(a1-6)]GalNAc
# Summary of the method: as §1
# [41] = molecular target: Neu5Ac(a2-3)GalNAc(b1-4)GlcNAc
# Summary of the method: as §1
# [42] = molecular target: Neu5Ac(a2-6)Gal(b1-4)GlcNAc(b1-2)Man(a1-3)Man(b1-4)GlcNAc(b1-4)GlcNAc
# Summary of the method: as §1
# [43] = molecular target: Neu5Ac(a2-6)Gal(b1-4)GlcNAc(b1-2)Man(a1-3)[Man(a1-6)]Man(b1-4)GlcNAc(b1-4)GlcNAc
# Summary of the method: as §1
# [44] = molecular target: Neu5Ac(a2-8)Neu5Ac(a2-3)[Gal(b1-3)GalNAc(b1-4)]Gal(b1-4)Glc
# Summary of the method: as §1
# [45] = molecular target: Neu5Gc(a2-8)Neu5Gc(a2-6)Gal(b1-4)GlcNAc
# Summary of the method: as §1
binder,measurement,setting,value
Als3-41 (Candida albicans) (protein) KTITGVFNSFNSLTWSNAATYNYKGPGTPTWNAVLGWSLDGTSASPGDTFTLNMPCVFKFTTSQTSVDLTAHGVKYATCQFQAGEEFMTFSTLTCTVSNTLTPSIKALGTVTLPLAFNVGGTGSSVDLEDSKCFTAGTNTVTFNDGGKKISINVDFERSNVDPKGYLTDSRVIPSLNKVSTLFVAPQCANGYTSGTMGFANTYGDVQIDCSNIHVGITKGLNDWNYPVSSESFSYTKTCSSNGIFITYKNVPAGYRPFVDAYISATDVNSYTLSYANEYTCAGGYWQRAPFTLRWTGYRNSDAGSNGIVIVATTRTVTDSTTAVTTLPFDPNRDKTKTIEILKPIPTTTITTSYVGVTTSYLTKTAPIGETATVIVD,glycan array binding signal (z-score),[1],-0.256
same,glycan array binding signal (z-score),[2],-0.306
same,glycan array binding signal (z-score),[3],-0.317
same,glycan array binding signal (z-score),[4],-0.047
same,glycan array binding signal (z-score),[5],-0.283
same,glycan array binding signal (z-score),[6],1.91
same,glycan array binding signal (z-score),[7],-0.229
same,glycan array binding signal (z-score),[8],-0.203
same,glycan array binding signal (z-score),[9],-0.001
same,glycan array binding signal (z-score),[10],1.63
same,glycan array binding signal (z-score),[11],-0.315
same,glycan array binding signal (z-score),[12],1.6
same,glycan array binding signal (z-score),[13],7.63
same,glycan array binding signal (z-score),[14],-0.006
same,glycan array binding signal (z-score),[15],-0.182
same,glycan array binding signal (z-score),[16],0.669
same,glycan array binding signal (z-score),[17],-0.315
same,glycan array binding signal (z-score),[18],-0.359
same,glycan array binding signal (z-score),[19],-0.102
same,glycan array binding signal (z-score),[20],6.2
same,glycan array binding signal (z-score),[21],2.56
same,glycan array binding signal (z-score),[22],1.05
same,glycan array binding signal (z-score),[23],-0.117
same,glycan array binding signal (z-score),[24],-0.31
same,glycan array binding signal (z-score),[25],-0.151
same,glycan array binding signal (z-score),[26],0.551
same,glycan array binding signal (z-score),[27],1.79
same,glycan array binding signal (z-score),[28],-0.311
same,glycan array binding signal (z-score),[29],1.97
same,glycan array binding signal (z-score),[30],2.21
same,glycan array binding signal (z-score),[31],1.72
same,glycan array binding signal (z-score),[32],0.501
same,glycan array binding signal (z-score),[33],1.79
same,glycan array binding signal (z-score),[34],-0.355
same,glycan array binding signal (z-score),[35],-0.239
same,glycan array binding signal (z-score),[36],-0.322
same,glycan array binding signal (z-score),[37],-0.31
same,glycan array binding signal (z-score),[38],0.213
same,glycan array binding signal (z-score),[39],-0.35
same,glycan array binding signal (z-score),[40],6.54
same,glycan array binding signal (z-score),[41],-0.224
same,glycan array binding signal (z-score),[42],-0.296
same,glycan array binding signal (z-score),[43],-0.268
same,glycan array binding signal (z-score),[44],-0.006
same,glycan array binding signal (z-score),[45],-0.217

# From the supplement of paper PMC8728848
